The record followed here is PubChem BioAssay AID1159580 (chemical genetic matrix, 2015).

In all, about 5,500 compounds went through this assay and about 2,000 (36%) were called active. Inconclusive results (about 18%) are left out. Some of the results follow. A number with no mark means an inactive call. Rule as the data show it: active = normalized growth mostly below about 0.91 (no sharp cut-off); inconclusive = no clear call, values can overlap the other calls; inactive = mostly above about 0.92.

The test can be described thus: chemical genetic growth profiling, strain panel (AID 1159580).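 Also: tested at 20 µM; growth read once vehicle control cultures reached saturation at 30 °C; 1 = growth at the plate median or of vehicle wells.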 The conditions noted are these: S. cerevisiae deletion strains, growth OD.
Setting [1] is: locus YGR078C, strain PAC10, stronger effect = lower value.
Where [2] appears, read: locus YHR030C, strain SLT2, stronger effect = lower value.
[3] abbreviates: locus YMR263W, strain SAP30, stronger effect = lower value.
[4] abbreviates: locus YNL153C, strain GIM3, stronger effect = lower value.

Consider `CC(=O)c1ccc(S(=O)(=O)NC(=O)NC2CCCCC2)cc1`, for which the normalized growth reads like this: (locus YAL040C, strain CLN3, stronger effect = lower value) 1.06; (locus YER002W, strain NOP16, stronger effect = lower value) 0.998; under setting [1], 0.99; under setting [2], 0.959; (locus YHR079C, strain IRE1, stronger effect = lower value) 0.963; (locus YJL095W, strain BCK1, stronger effect = lower value) 1.02. Also, the normalized growth was 0.918 (locus YJR066W, strain TOR1, stronger effect = lower value); 0.995 (locus YLR113W, strain HOG1, stronger effect = lower value); 0.987 under setting [3]; 0.95 under setting [4]; 0.983 (locus YNL175C, strain NOP13, stronger effect = lower value); 0.937 (locus YNL183C, strain NPR1, stronger effect = lower value). The normalized growth reads like this: (locus YNL197C, strain WHI3, stronger effect = lower value) 0.986; (locus YNL224C, strain SQS1, stronger effect = lower value) 1.01; (locus YOR083W, strain WHI5 (second series), stronger effect = lower value) 1; (locus YOR231W, strain MKK1, stronger effect = lower value) 0.967; (locus YPL256C, strain CLN2, stronger effect = lower value) 0.965.
Turning to `CCOC(=O)/C(C#N)=C/N=C(N/N=C\c1c(Cl)cccc1Cl)SC`, the normalized growth reads like this: (locus YAL013W, strain DEP1, stronger effect = lower value) 0.98; (locus YBR229C, strain ROT2, stronger effect = lower value) 1.02; (locus YCL061C, strain MRC1, stronger effect = lower value) 1.06; (locus YDL101C, strain DUN1, stronger effect = lower value) 1.04; (locus YDR150W, strain NUM1, stronger effect = lower value) 1.03; (locus YEL061C, strain CIN8, stronger effect = lower value) 0.8 (active). For the same molecule, the normalized growth by setting is: under setting [1], 0.996; under setting [2], 0.687 (active); (locus YHR087W, strain rtc3, stronger effect = lower value) 1.01; (locus YJL187C, strain SWE1, stronger effect = lower value) 0.998; (locus YJR043C, strain POL32, stronger effect = lower value) 1.04; (locus YJR075W, strain HOC1, stronger effect = lower value) 1.02. In addition, the normalized growth runs as follows: (locus YKL190W, strain CNB1, stronger effect = lower value) 0.926 (active); (locus YLR039C, strain RIC1, stronger effect = lower value) 0.771 (active); (locus YLR058C, strain SHM2 (second series), stronger effect = lower value) 0.989; (locus YLR085C, strain ARP6, stronger effect = lower value) 0.845; (locus YLR262C, strain YPT6, stronger effect = lower value) 0.796 (active); (locus YML094W, strain GIM5, stronger effect = lower value) 0.901. For the same molecule, the normalized growth reads like this: (locus YMR219W, strain ESC1, stronger effect = lower value) 1.01; under setting [3], 1.01; (locus YMR307W, strain GAS1, stronger effect = lower value) 0.799; under setting [4], 1.03; (locus YNL298W, strain CLA4 (second series), stronger effect = lower value) 0.795 (active); (locus YNL322C, strain KRE1, stronger effect = lower value) 0.968. Besides, the normalized growth (locus YNR030W, strain Alg12, stronger effect = lower value) is 0.863 (active); the normalized growth (locus YPL055C, strain LGE1, stronger effect = lower value) was 0.956; the normalized growth (locus YPL241C, strain CIN2, stronger effect = lower value) was 0.764 (active); the normalized growth (locus YPR135W, strain CTF4, stronger effect = lower value) is 0.795.
